Laboratory results taken from PubChem BioAssay (NCI).
This is part of a sample that, as a whole, favours compounds with a hit. Of some 79,000 tested, about 15% had one in any assay. Active and inactive are the calls of the source. No stated cut-off is given here; in the data, active means growth inhibition above about 70%; inactive means the rest.

Tests used:
[1] = NCI Yeast Anticancer Drug Screen. Data for the wt1 strain (AID 149);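 further: 0% = growth of vehicle-treated wt1 cultures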; settings: S. cerevisiae wt1 strain (SPY 50644) growth inhibition, hits give high values
Procedure, shortened: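 Compounds are added to wt1 yeast cultures. Growth is then measured. Inhibition is expressed relative to vehicle-treated controls.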

[2] = NCI Yeast Anticancer Drug Screen. Data for the rad50EPP+ strain (AID 151);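 further: 0% = growth of vehicle-treated control cultures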; settings: S. cerevisiae rad50 mutant strain, hits give high values
Procedure, shortened: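 One strain with a rad50 alteration (rad50EPP+) was compound-treated, its growth then compared to that of vehicle controls.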

[3] = NCI Yeast Anticancer Drug Screen. Data for the mgt1 strain (AID 153); settings: S. cerevisiae mgt1 mutant growth inhibition, hits give high values
Procedure, shortened: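 After exposure of the mgt1 yeast mutant to compound, growth was measured and reported as inhibition compared with vehicle controls.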

[4] = NCI Yeast Anticancer Drug Screen. Data for the rad50 strain (AID 155);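 further: 0% = growth of vehicle-only cultures of the same strain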; settings: S. cerevisiae rad50 strain growth inhibition, hits give high values
Procedure, shortened: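 Inhibition values express reduced yeast growth in compound-treated cultures relative to vehicle-treated controls.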

[5] = NCI Yeast Anticancer Drug Screen. Data for the mec2-1 strain (AID 157); settings: S. cerevisiae mec2-1 strain, hits give high values
Procedure, shortened: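 Test agents were screened against the mec2-1 yeast strain, with defined DNA repair or cell cycle alteration. Growth was scored as inhibition against vehicle-only controls.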

[6] = NCI Yeast Anticancer Drug Screen. Data for the rad14 strain (AID 159);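 further: 0% = growth of vehicle-treated control cultures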; settings: S. cerevisiae rad14 strain growth inhibition, hits give high values
Procedure, shortened: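 A mutant yeast strain defective in DNA damage repair is treated with compound; inhibition of its growth is scored against untreated, vehicle-exposed cultures.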

[7] = NCI Yeast Anticancer Drug Screen. Data for the sgs1 mgt1 strain (AID 161);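 further: 0% = growth of cultures given vehicle only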; settings: S. cerevisiae sgs1 mgt1 strain, hits give high values
Procedure, shortened: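 Inhibition of yeast growth, normalised to vehicle-treated controls, is reported for a strain bearing genetic alterations in DNA damage repair.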

[8] = NCI Yeast Anticancer Drug Screen. Data for the CLN2oe strain (AID 163);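 further: 0% = growth of vehicle-only control cultures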; settings: S. cerevisiae CLN2oe strain, hits give high values
Procedure, shortened: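 Here, growth inhibition in a cell-cycle-altered yeast strain after compound exposure was quantified against vehicle control growth.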

[9] = NCI Yeast Anticancer Drug Screen. Data for the cln2 rad14 strain (AID 165);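 further: 0% = growth equal to vehicle treated cultures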; settings: S. cerevisiae cln2 rad14 strain, hits give high values
Procedure, shortened: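 Growth of compound-exposed yeast (cln2 rad14 genotype) measured and expressed as inhibition relative to vehicle.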

[10] = NCI Yeast Anticancer Drug Screen. Data for the bub3 strain (AID 167); settings: S. cerevisiae bub3 mutant strain, hits give high values
Procedure, shortened: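 Steps: expose the mutant yeast strain to compound; grow alongside vehicle-treated cultures; measure growth; express inhibition against the vehicle cultures.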

[11] = NCI Yeast Anticancer Drug Screen. Data for the wt2 strain (AID 169);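 further: 0% = growth of vehicle-treated yeast cultures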; settings: S. cerevisiae wt2 strain growth inhibition, hits give high values
Procedure, shortened: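 Genetically defined yeast strains from a DNA-repair/cell-cycle panel were used. Compound-exposed yeast growth was measured, and the inhibition was calculated relative to vehicle treatment.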

[12] = NCI Yeast Anticancer Drug Screen. Data for the mlh1 strain (AID 171);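 further: 0% = growth of vehicle-treated control cultures of the same strain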; settings: S. cerevisiae mlh1 strain growth inhibition, hits give high values
Procedure, shortened: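 Here the genetically defined yeast mutant is grown with each compound, and the extent to which its growth falls below that of vehicle-exposed cells is reported.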

[13] = NCI Yeast Anticancer Drug Screen. Data for the sgs1 strain (AID 173);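 further: 0% = growth of vehicle-only control cultures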; settings: S. cerevisiae sgs1 mutant, hits give high values
Procedure, shortened: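 Relative growth inhibition, referenced to vehicle, was determined in a yeast strain with a defined alteration affecting DNA damage repair or cell cycle control after compound exposure.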

[14] = NCI Yeast Anticancer Drug Screen. Data for the mlh1 rad18 strain (AID 175); settings: S. cerevisiae mlh1 rad18 strain growth inhibition, hits give high values
Procedure, shortened: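 In this whole-cell yeast screen, a strain with altered DNA damage repair is challenged with compound, and its growth is measured against matched vehicle-treated controls.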

[15] = NCI Yeast Anticancer Drug Screen. Data for the rad18 strain (AID 177); settings: S. cerevisiae rad18 mutant growth inhibition, hits give high values
Procedure, shortened: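 Screen uses a yeast strain with a defined lesion in DNA damage repair; compound effect is read as loss of growth compared to untreated vehicle cultures.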

[16] = at 5.0 µM (retest, dose inferred, filed as 0.5)
[17] = at 50.0 µM (retest, dose inferred, filed as 5.0)

Measured: growth inhibition

O=[N+]([O-])c1ccc(=S)[nH]c1
inactive: [1]; at 1.2 µM -1% | [1]; at 3.7 µM -2% | [1]; at 11.0 µM -6% | [1]; at 33.0 µM 13% | [2]; at 1.2 µM 0% | [2]; at 3.7 µM -2% | [2]; at 11.0 µM 23% | [3]; at 1.2 µM -3% | [3]; at 3.7 µM -2% | [3]; at 11.0 µM 1% | [3]; at 33.0 µM 34% | [4]; at 1.2 µM 0% | [4]; at 3.7 µM -6% | [4]; [16] -5% | [4]; at 11.0 µM -5% | [4]; at 33.0 µM 28% | [5]; at 1.2 µM -2% | [5]; at 3.7 µM -1% | [5]; [16] -9% | [5]; at 11.0 µM -5% | [5]; at 33.0 µM 60% | [6]; at 1.2 µM -5% | [6]; at 3.7 µM -6% | [6]; at 11.0 µM -5% | [6]; at 33.0 µM 42% | [7]; [16] 32% | [8]; at 1.2 µM -1% | [8]; at 3.7 µM -8% | [8]; at 11.0 µM -8% | [8]; at 33.0 µM -10% | [8]; at 100.0 µM 67% | [9]; [16] 5% | [9]; [17] 55% | [9]; at 50.0 µM 37.6% | [10]; at 1.2 µM -6% | [10]; at 3.7 µM -7% | [10]; [16] 10% | [10]; at 11.0 µM -6% | [10]; at 33.0 µM 54% | [11]; at 1.2 µM 0% | [11]; at 3.7 µM 1% | [11]; at 11.0 µM 2% | [11]; at 33.0 µM 39% | [12]; at 1.2 µM 0% | [12]; at 3.7 µM 1% | [12]; at 11.0 µM 1% | [12]; at 33.0 µM 52% | [13]; at 1.2 µM 0% | [13]; at 3.7 µM 4% | [13]; at 11.0 µM 17% | [14]; [16] 51% | [15]; at 1.2 µM -1% | [15]; at 3.7 µM 0% | [15]; at 11.0 µM -5% | [15]; at 33.0 µM 40%
active: [1]; at 100.0 µM 78% | [2]; at 33.0 µM 85% | [2]; at 100.0 µM 97% | [3]; at 100.0 µM 93% | [4]; [17] 99% | [4]; at 50.0 µM 98.8% | [4]; at 100.0 µM 86% | [5]; [17] 88% | [5]; at 50.0 µM 99.4% | [5]; at 100.0 µM 99% | [6]; at 100.0 µM 99% | [7]; [17] 100% | [7]; at 50.0 µM 98.2% | [10]; [17] 98% | [10]; at 50.0 µM 99.3% | [10]; at 100.0 µM 98% | [11]; at 100.0 µM 93% | [12]; at 100.0 µM 96% | [13]; at 33.0 µM 76% | [13]; at 100.0 µM 99% | [14]; [17] 99% | [14]; at 50.0 µM 93.1% | [15]; at 100.0 µM 94%

CCCCCCCCCCCC(=O)N(C)C
active: [1]; at 100.0 µM 99% | [3]; at 100.0 µM 99% | [4]; [17] 92% | [4]; at 50.0 µM 90.5% | [4]; at 100.0 µM 98% | [5]; [17] 96% | [5]; at 50.0 µM 92.7% | [5]; at 100.0 µM 98% | [6]; at 100.0 µM 99% | [7]; [17] 98% | [7]; at 50.0 µM 93.2% | [8]; at 100.0 µM 98% | [9]; [17] 98% | [9]; at 50.0 µM 91.5% | [10]; [17] 97% | [10]; at 50.0 µM 92% | [10]; at 100.0 µM 98% | [11]; at 100.0 µM 99% | [12]; at 100.0 µM 98% | [14]; [17] 94% | [14]; at 50.0 µM 91% | [15]; at 100.0 µM 98%
inactive: [1]; at 1.2 µM -15% | [1]; at 3.7 µM -13% | [1]; at 11.0 µM -14% | [1]; at 33.0 µM -14% | [3]; at 1.2 µM 7% | [3]; at 3.7 µM 3% | [3]; at 11.0 µM 18% | [3]; at 33.0 µM 23% | [4]; at 1.2 µM -2% | [4]; at 3.7 µM -5% | [4]; [16] 38% | [4]; at 11.0 µM -18% | [4]; at 33.0 µM 29% | [5]; at 1.2 µM -34% | [5]; at 3.7 µM -24% | [5]; [16] 42% | [5]; at 11.0 µM -27% | [5]; at 33.0 µM 34% | [6]; at 1.2 µM 7% | [6]; at 3.7 µM 2% | [6]; at 11.0 µM 12% | [6]; at 33.0 µM 34% | [7]; [16] -2% | [8]; at 1.2 µM 2% | [8]; at 3.7 µM 19% | [8]; at 11.0 µM 2% | [8]; at 33.0 µM 0% | [9]; [16] 31% | [10]; at 1.2 µM 3% | [10]; at 3.7 µM -28% | [10]; [16] -4% | [10]; at 11.0 µM 3% | [10]; at 33.0 µM 18% | [11]; at 1.2 µM -6% | [11]; at 3.7 µM -11% | [11]; at 11.0 µM -11% | [11]; at 33.0 µM 29% | [12]; at 1.2 µM -32% | [12]; at 3.7 µM -35% | [12]; at 11.0 µM -26% | [12]; at 33.0 µM -28% | [14]; [16] 41% | [15]; at 1.2 µM -9% | [15]; at 3.7 µM -4% | [15]; at 11.0 µM -7% | [15]; at 33.0 µM 15%
